Assay results reported in PubChem BioAssay.

Key:
[1] = test system: Human papillomavirus type 1a protein E7 (residues 44-93); test: small molecules binding HPV E7 44-93 – biochemical, small-molecule microarray, residues 44-93, 635 nm fluorescence, primary screen (AID 1108); settings: fluorescence 635 nm, higher = more signal;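 also: E7 fragment applied at 1 µg/mL in TBST for 1 h at 4 C; score combines spot fluorescence with its signal to noise ratio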
[2] = hepatitis C replication reporter changes, two-sided – Huh7 cells, luciferase reporter, HCV replication inhibitor project, primary screen (AID 1109); settings: Huh7 HCV replicon luciferase reporter, 48 h; higher = more signal;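 also: huh7 hepatoma cells harbouring a luciferase neomycin HCV replicon reporter; luciferase luminescence as measure of HCV replicon replication; test concentration not given here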
[3] = target: Left-right determination factor 2 (Homo sapiens) (UniProt O00292); test: small molecules binding LEFTY2 protein – biochemical, small-molecule microarray, 635 nm fluorescence scan, primary screen (AID 1110); settings: higher = more signal
[4] = target: Calmodulin-1 (Homo sapiens) (UniProt P0DP23); test: small molecules binding calmodulin-1 with EGTA – biochemical, small-molecule microarray, Cy5-labelled CALM1, profiling panel (AID 1111); settings: Cy5-CALM1 binding fluorescence, higher = more signal;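 also: labelled calmodulin applied in Tris saline Tween buffer holding calcium plus EGTA and DTT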
[5] = target: Calmodulin-1 (Homo sapiens) (UniProt P0DP23); test: small molecules binding Ca-loaded calmodulin-1 – biochemical, small-molecule microarray, Cy5-labelled CALM1, plus calcium, artefact control for SMM control-protein annotation, profiling panel (AID 1112); settings: Cy5-CALM1 binding fluorescence, higher = more signal;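 also: score merges spot fluorescence with signal to noise from triplicate slides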
[6] = probe aWnt5a binding to arrayed compounds – biochemical, biotinylated probe, 635/667 nm fluorescence, primary screen (AID 1113); settings: small-molecule microarray, higher = more signal;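 also: score merges 667 nm fluorescence intensity with signal-to-noise per printed feature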
[7] = probe aShh binding to arrayed compounds – biochemical, biotinylated probe, 635/667 nm fluorescence, primary screen (AID 1114); settings: small-molecule microarray, higher = more signal;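 also: probe is biotin-labelled aShh protein from a stem cell growth factor screen; measures binding of labelled protein to compounds printed on the slide; score merges feature fluorescence at 667 nm with signal-to-noise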
[8] = probe aNog binding to arrayed compounds – biochemical, biotinylated probe, 635/667 nm fluorescence, primary screen (AID 1115); settings: small-molecule microarray, higher = more signal;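 also: probe is biotinylated aNog protein used at 0.15 µg/mL for 1 h at 4 C; z-score combines 667 nm fluorescence of each spot with its signal to noise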
[9] = target: Torsin-1A-interacting protein 1 (Homo sapiens) (UniProt Q5JTV8); test: compound microarray binding of lysate hLAP1 – cell lysate, small-molecule microarray, COS7 lysate, 635/667 nm fluorescence, primary screen (AID 1116); settings: 635 nm fluorescence, higher = more signal
[10] = target: Alpha-bungarotoxin (Bungarus multicinctus) (UniProt P60615); test: compounds binding labelled alpha-BTX control protein – biochemical, small-molecule microarray, Alexa647 label, 635/667 nm fluorescence, artefact control for SMM control protein annotation, profiling panel (AID 1117); settings: alpha-BTX-A647 binding fluorescence, higher = more signal
Chain of Alpha-bungarotoxin (Bungarus multicinctus) (P60615 whole entry, looked up): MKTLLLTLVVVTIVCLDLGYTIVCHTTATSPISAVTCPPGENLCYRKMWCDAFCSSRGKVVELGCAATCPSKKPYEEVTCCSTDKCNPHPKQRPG

Chain of Torsin-1A-interacting protein 1 (Homo sapiens) (Q5JTV8 whole entry, looked up): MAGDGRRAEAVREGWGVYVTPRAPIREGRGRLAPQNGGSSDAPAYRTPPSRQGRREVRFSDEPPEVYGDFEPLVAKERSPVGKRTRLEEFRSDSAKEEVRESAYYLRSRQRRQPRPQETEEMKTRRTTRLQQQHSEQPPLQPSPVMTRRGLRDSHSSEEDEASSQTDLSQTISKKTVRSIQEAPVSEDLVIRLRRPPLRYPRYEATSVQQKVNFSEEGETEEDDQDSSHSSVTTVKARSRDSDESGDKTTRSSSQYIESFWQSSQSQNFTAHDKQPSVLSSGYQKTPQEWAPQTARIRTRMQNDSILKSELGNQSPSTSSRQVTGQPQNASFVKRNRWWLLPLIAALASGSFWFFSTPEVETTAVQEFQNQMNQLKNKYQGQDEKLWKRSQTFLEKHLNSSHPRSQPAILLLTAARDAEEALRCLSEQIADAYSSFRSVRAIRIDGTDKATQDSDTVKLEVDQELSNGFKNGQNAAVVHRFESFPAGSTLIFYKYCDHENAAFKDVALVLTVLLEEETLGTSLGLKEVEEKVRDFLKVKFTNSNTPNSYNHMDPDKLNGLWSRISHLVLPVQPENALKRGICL
Chain of Left-right determination factor 2 (Homo sapiens) (O00292 whole entry, looked up): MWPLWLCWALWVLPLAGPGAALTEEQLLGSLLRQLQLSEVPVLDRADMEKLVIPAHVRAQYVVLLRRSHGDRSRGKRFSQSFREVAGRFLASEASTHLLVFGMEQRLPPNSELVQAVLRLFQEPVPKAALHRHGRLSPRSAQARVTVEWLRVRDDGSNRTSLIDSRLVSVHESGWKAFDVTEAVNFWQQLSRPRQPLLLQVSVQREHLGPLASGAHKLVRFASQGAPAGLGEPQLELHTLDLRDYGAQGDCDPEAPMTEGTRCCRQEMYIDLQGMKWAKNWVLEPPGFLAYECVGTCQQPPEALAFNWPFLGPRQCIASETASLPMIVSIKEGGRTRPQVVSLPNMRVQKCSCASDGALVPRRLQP

| Structure (SMILES) | composite z-score [1] | z-score [2] | composite z-score [3] | composite z-score [4] | composite z-score [5] | composite z-score [6] | composite z-score [7] | composite z-score [8] | composite z-score [9] | composite z-score [10] |
| --- | --- | --- | --- | --- | --- | --- | --- | --- | --- | --- |
| O=C1NC(=O)C2C1C=CC(C(O)c1ccco1)N2Nc1ccc(Cl)cc1Cl (stereo not given) | 0.478 | -0.664 | -0.39 | 0.317 | 0.381 | -0.152 | 0.111 | -0.3 | 0.478 | 0.396 |
| NCCCCCCNC(=O)[C@@H]1C[C@@H]2C(=O)N[C@@H](CCCCN)C(=O)N2[C@@H]1c1ccc(O)cc1 | 1.31 | -0.31 | 0.642 | -0.301 | 0.0301 | -0.172 | 0.12 | -0.0087 | 1.66 | -1.03 |
| COc1ccc([Si](C)(C)[C@@H]2[C@@H](CCO)O[C@]3(C(=O)N(Cc4ccccc4)c4ccc(N5CCOC5=O)cc43)[C@H]2C)cc1 | 1.35 | -4.17 | 0.217 | 0.623 | 0.521 | 0.394 | -0.0793 | 0.0139 | 0.855 | 1.09 |
| C=C(/C(=C/C[C@H](OC(=O)c1ccncc1)c1ccc(CO)o1)c1cnc2ccccc2c1)C(C)C | 1.38 | -2.1 | 0.957 | 0.544 | -0.0351 | 0.0474 | -0.15 | 0.181 | 0.854 | 0.999 |
| O=C1CS(=O)(=O)C(c2cccc([N+](=O)[O-])c2)N1c1ccccc1 (stereo not given) | -0.611 | -0.376 | 0.432 | 0.0568 | -0.177 | 0.157 | 0.122 | -0.217 | 1.49 | 1.98 |
| COCCOC(=O)N1C(=O)[C@@]2(c3cc(C#CCC(C(=O)OC)C(=O)OC)ccc31)[C@H](c1ccc(OCCO)cc1)N1[C@H](c3ccccc3)[C@H](c3ccccc3)OC(=O)[C@H]1[C@@H]2C(=O)N1CCc2cc(OC)c(OC)cc2C1 | 1.42 | -0.919 | 0.52 | 1.01 | 0.182 | -0.072 | 0.123 | 0.353 | 1.05 | 1.68 |
| CCOC(=O)C[C@H]1[C@H](OC(=O)Cc2ccc3c(c2)OCO3)[C@@H](NC(=O)c2ccc3ccccc3n2)c2cc(OCCCO)ccc2N1C(=O)c1ccc2ccccc2n1 | 0.0977 | -1.63 | 0.464 | 0.509 | -0.0205 | -0.0512 | 0.0048 | -0.115 | 0.0995 | 0.406 |
| COc1ccc([Si](C)(C)[C@H]2[C@H](CC(=O)N(CCO)Cc3ccccc3)O[C@@]3(C(=O)N(C)c4c(Br)cc(C)cc43)[C@@H]2C)cc1 | 0.926 | -4.28 | 1.12 | -0.763 | 0.973 | -0.176 | -0.154 | -0.291 | 0.491 | 0.572 |
| COc1ccc([Si](C)(C)[C@@H]2[C@@H](CC(=O)N(CCO)Cc3ccccc3)O[C@]3(C(=O)N(Cc4cccc(N5CCCCC5=O)c4)c4ccccc43)[C@H]2C)cc1 | 0.846 | -3.89 | 0.478 | 0.822 | 0.645 | 0.0825 | 0.128 | 1.73 | 0.761 | 0.672 |
| CCOC(=O)C[C@H]1[C@H](OC(=O)c2ccc(C(=O)c3ccccc3)cc2)[C@@H](NC(=O)c2ccc3ccccc3n2)c2cc(OCCCO)ccc2N1C(=O)Cc1ccc(OC)cc1 | 0.947 | 0.361 | 0.471 | 1.08 | 0.0823 | -0.202 | 0.0115 | -0.259 | -0.0179 | -0.0434 |
| C[N+](C)(C)CCCCCCNC(=O)[C@@H]1C[C@@H]2C(=O)N3CCC[C@H]3C(=O)N2[C@@H]1c1ccc(O)cc1 | 0.279 | 0.501 | 0.994 | -0.31 | -0.887 | -0.0239 | -0.138 | -0.29 | 0.531 | 0.341 |
| CC1CC/C=C\[C@H]2OC34C=CCN(c5ccc(Cl)cc5)C(=O)[C@H]3N(C(C)CO)C(=O)[C@]4(C)C2C(=O)O1 (stereo not given in full) | -0.815 | -1.16 | -0.707 | 0.253 | -0.141 | -0.124 | -0.289 | -0.0133 | 0.0045 | -0.664 |
| CCOC(=O)C1=C[C@@H](C(C)(C)C)N(S(=O)(=O)c2ccc(C)cc2)[C@H]1c1cccc2ccccc12 | 1.28 | -2.28 | -0.49 | 1.07 | 0.423 | -0.0478 | -0.156 | -0.145 | -0.281 | 0.657 |
| CN(C)C(=O)[C@@]1(Cc2ccccc2)N=C(c2ccc(OCCCO)cc2)O[C@H]1c1ccccc1 | 0.508 | -1.76 | -0.469 | 1.58 | 0.972 | 0.217 | 0.0654 | -0.332 | 1.44 | 0.907 |
| CO[C@H]1O[C@H](CO)[C@@H](OC(=O)CCc2ccccc2)[C@@H]2OC(=O)[C@@H](Cc3ccccc3)C/C=C/C[C@H](Cc3ccccc3)C(=O)O[C@@H]12 | 1.3 | -1.97 | 0.0673 | 0.485 | 0.0529 | -0.0802 | 0.772 | 0.156 | -0.161 | 1.29 |
| COC(=O)C/C=C/C[C@]1(O)C(=O)N(C)c2ccccc21 | 0.0938 | 0.027 | 0.704 | -1.34 | -0.895 | -0.122 | -0.243 | -0.252 | 0.194 | 0.766 |
| CCOC(=O)C[C@H]1[C@H](OC(=O)c2ccccc2-c2ccccc2)[C@@H](NC(=O)c2ccc3ccccc3c2)c2cc(OCCCO)ccc2N1C(=O)c1ccccc1 | 0.461 | -1.27 | 0.596 | -0.09 | -0.332 | -0.0981 | -0.291 | 0.0043 | 0.228 | 0.789 |
| C#CCN(Cc1ccccc1Br)[C@H](/C=C/c1ccccc1)[C@@H](O)Cc1ccccc1 | 0.169 | -1.42 | -0.81 | -1.03 | 0.41 | -0.128 | -0.124 | 0.0108 | -0.354 | 0.192 |
